The target in test [1] is Muscarinic acetylcholine receptor M1 (Rattus norvegicus) (UniProt P08482). Description: qHTS Assay for Antagonists of Acetylcholine Muscarinic M1 Receptor: Measurement of IP-One Response (AID 944). Further: nearly all actives have a fitted effect of over 75% in size. Summed up: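 IP1 accumulation measured via TR-FRET between d2-IP1 and Eu-cryptate anti-IP1 antibody after carbachol (200 nM, EC80) stimulation for 30 min; rat M1-transfected CHO cells received compound 10 min before agonist.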
Chain of Muscarinic acetylcholine receptor M1 (Rattus norvegicus) (P08482 whole entry, looked up): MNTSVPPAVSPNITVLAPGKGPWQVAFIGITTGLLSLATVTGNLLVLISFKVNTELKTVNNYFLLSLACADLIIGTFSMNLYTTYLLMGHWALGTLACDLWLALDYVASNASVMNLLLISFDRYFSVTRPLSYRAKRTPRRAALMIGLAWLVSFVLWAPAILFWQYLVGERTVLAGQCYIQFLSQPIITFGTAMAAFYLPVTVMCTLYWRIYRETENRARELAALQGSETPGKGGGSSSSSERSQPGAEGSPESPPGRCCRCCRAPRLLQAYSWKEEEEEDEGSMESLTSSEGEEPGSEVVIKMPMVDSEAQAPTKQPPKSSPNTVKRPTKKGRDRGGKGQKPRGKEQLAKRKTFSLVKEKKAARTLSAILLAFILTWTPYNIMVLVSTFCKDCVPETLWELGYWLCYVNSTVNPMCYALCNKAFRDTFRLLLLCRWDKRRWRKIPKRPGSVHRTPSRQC

Test [2] deals with Pyruvate kinase (Leishmania mexicana) (UniProt Q27686). Description: qHTS Validation Assay for Inhibitors of Leishmania Mexicana Pyruvate Kinase (AID 945).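 Further: 0% = DMSO only neutral control wells.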 Summed up: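 Pyruvate kinase activity of E451W LmPYK (0.2 nM) was followed as ATP output after 1 h at room temperature with 0.5 mM PEP and 0.1 mM ADP, detected by PKLight luminescence.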
Chain of Pyruvate kinase (Leishmania mexicana) (Q27686 2-499 E452W): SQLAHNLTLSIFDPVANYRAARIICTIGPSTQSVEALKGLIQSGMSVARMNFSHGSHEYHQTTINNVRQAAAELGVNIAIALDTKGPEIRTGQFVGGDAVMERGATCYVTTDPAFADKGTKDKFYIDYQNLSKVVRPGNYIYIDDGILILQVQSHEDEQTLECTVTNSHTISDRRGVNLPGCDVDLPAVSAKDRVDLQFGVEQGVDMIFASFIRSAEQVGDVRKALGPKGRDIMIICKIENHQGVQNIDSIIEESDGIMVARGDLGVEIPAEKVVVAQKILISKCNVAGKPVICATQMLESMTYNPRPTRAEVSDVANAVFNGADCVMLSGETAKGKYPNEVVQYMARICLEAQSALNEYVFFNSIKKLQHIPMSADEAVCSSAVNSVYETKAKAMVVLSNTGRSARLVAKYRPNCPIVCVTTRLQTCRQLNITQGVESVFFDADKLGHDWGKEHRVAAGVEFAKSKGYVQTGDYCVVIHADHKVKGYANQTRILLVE
In test [3] the target is Pyruvate kinase PKM (Homo sapiens) (UniProt P14618). The test can be described thus: qHTS Assay for Activators of Human Muscle Pyruvate Kinase (AID 954; active means well fitted curve in the direction sought with a large enough effect, not every such curve was filed as active;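 further: 0% = uninhibited enzyme and -100% = no enzyme or full thiadiazolimine inhibition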). Summed up: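 ATP production by PKM2 detected via luciferase luminescence after 1 h room-temperature reaction (0.1 nM enzyme, PEP at Km 0.5 mM, ADP 0.1 mM, pH 7.2 imidazole buffer). Inhibition scaled to no-enzyme control; activation referenced to 0.3 nM enzyme wells.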
Chain of Pyruvate kinase PKM (Homo sapiens) (P14618 whole entry, looked up): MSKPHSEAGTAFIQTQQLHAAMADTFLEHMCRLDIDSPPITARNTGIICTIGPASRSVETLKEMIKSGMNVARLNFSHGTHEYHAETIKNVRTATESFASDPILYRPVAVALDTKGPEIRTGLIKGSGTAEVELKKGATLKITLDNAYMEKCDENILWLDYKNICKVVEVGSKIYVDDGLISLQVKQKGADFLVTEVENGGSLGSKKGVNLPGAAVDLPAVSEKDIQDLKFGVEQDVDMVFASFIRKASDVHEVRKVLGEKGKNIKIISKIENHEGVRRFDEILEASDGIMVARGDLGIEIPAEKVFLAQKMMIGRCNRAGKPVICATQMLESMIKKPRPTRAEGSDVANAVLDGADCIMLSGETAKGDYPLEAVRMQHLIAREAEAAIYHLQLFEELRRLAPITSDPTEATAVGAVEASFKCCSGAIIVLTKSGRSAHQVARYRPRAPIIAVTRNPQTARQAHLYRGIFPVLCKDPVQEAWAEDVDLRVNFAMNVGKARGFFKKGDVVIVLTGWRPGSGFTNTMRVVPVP

The target in test [4] is Guanine nucleotide-binding protein G(i) subunit alpha-1 (Homo sapiens) (UniProt P63096). The test can be described thus: qHTS Assay for Inhibitors of RGS12 GoLoco Motif Activity (Green Fluorophore) (AID 879).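 Further: 0% = labeled peptide with Gαi1 and full inhibition = labeled peptide alone without protein; negative values mean loss of peptide binding seen as reduced polarization.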 The essentials:
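A drop in FITC polarization marked displacement of the FITC-tagged RGS12 GoLoco peptide (10 nM) from Gαi1 (50 nM). Compounds were incubated 10 min at room temperature in Tris pH 7.5 buffer containing 150 mM NaCl, 0.1 mM GDP and 0.05% NP40; unlabeled peptide titration served as control.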

Test [5] can be described thus: Cell Viability - Jurkat (AID 426;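 active means dose-dependent loss of cell ATP signal giving a full or clear fitted curve, ranked by lower potency value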;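 further: potency means the concentration at half of the fitted maximal effect; cells exposed to compound for 40 hours at 37 °C before ATP read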). Conditions: qHTS. Summed up: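 Cytotoxicity taken as drop in cellular ATP (CellTiter-Glo luminescence, 20 min room temperature) after 40 hr, 37C treatment of 5000 Jurkat Clone E6-1 cells per well; concentration-response fitted with Hill equation for AC50.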
Test [6] can be described thus: Cell Viability - NIH 3T3 (AID 541).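 Further: cells exposed to compound for 40 hours; plate controls were DMSO alone for no effect and tamoxifen positive control for full effect; nearly all actives have a fitted effect of over 25% in size.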 Particulars: NIH 3T3 cell viability, qHTS; activity change, negative = cytotoxicity: at 92.2 µM (top of the series). The essentials:
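Intracellular ATP (CellTiter-Glo luminescence, 20 min at room temperature) measured after 40 hr compound exposure at 37 °C of 1000 NIH 3T3 mouse fibroblasts/well in complete medium; AC50 derived by Hill-equation modelling of qHTS concentration-response curves.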

The nature of test [7]: Cell Viability - Mesenchymal (AID 546).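 Further: cells exposed to compound for 40 hours before reading; 0% = DMSO only and -100% = 100 µM tamoxifen.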 Conditions: mesenchymal cells viability, qHTS; activity change, negative = cytotoxicity: at 91.7 µM (top of the series). Summed up:
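In this qHTS cytotoxicity format, glomerulus-derived human mesenchymal kidney cells received compound for 40 hr, then luciferase-based ATP quantitation. Concentration-response data were fitted with the Hill equation.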
(In qHTS, concentration-response curves come from the screen itself.)

A short description of test [8]: Cell Viability - LYMP1-003 - Assay at 24 hr (AID 963).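 Further: plate controls were DMSO only for no effect and tetraoctylammonium bromide positive control for full effect.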 The essentials: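 Concentration-response qHTS: ATP loss measured by CellTiter-Glo luminescence after 24 h compound exposure at 37 C. Cells were LYMP1-003 human lymphoblastoid, 2500 per well. AC50 derived via standard Hill equation modeling.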
Test [9] in a line: Cell Viability - LYMP2-025 (AID 976).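 Further: plate controls were DMSO only for no effect and tetraoctylammonium bromide control for full effect.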 The essentials: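 Cytotoxicity read as loss of intracellular ATP (luciferase luminescence) after 24 h compound treatment at 37 C. Uses LYMP2-025 lymphoblastoid cells in 1536-well format; Hill-equation modelling gives AC50; tetraoctylammonium bromide as positive control.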
The nature of test [10]: Cell Viability - LYMP2-006 (AID 978).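 Further: cells exposed to compound for 24 hours; on the % scale 0 is the no-effect control and ±100 the full control effect; nearly all actives have a fitted effect of over 60% in size.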 The essentials: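 Cells are seeded at 2500 per well and rested 5 hr at 37 C. Compounds are added across a concentration series for 24 hr at 37 C, after which ATP is quantified by luciferase luminescence.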
A short description of test [11]: Cell Viability - LYMP1-002 - Assay at 40 hr (AID 994).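 Further: 0% = DMSO only and full inhibition = 92 µM tetraoctylammonium bromide; nearly all actives have a fitted effect of over 60% in size.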 The essentials:
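Cytotoxicity was read as loss of cellular ATP (CellTiter-Glo luminescence) after 40 hr compound exposure at 37 C of 2500 LYMP1-002 lymphoblastoid cells per well. Concentration-response data were fitted with the standard Hill equation to give AC50.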

Test [12] deals with Glucocorticoid receptor (Homo sapiens) (UniProt P04150). Description: qHTS assay for small molecule antagonists of glucocorticoid receptor signaling (AID 588533; active means well fitted inhibition curve with a large enough effect in the signal ratio, with a control signal flat, not every such curve was filed as active; the % refers to the signal ratio;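 further: cells stimulated with 2 nM dexamethasone as agonist; on the % scale 0 is the no-effect control and ±100 the full control effect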). The essentials:
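Antagonist-mode qHTS: compound titrations added to GRE-bla HeLa cells, then dexamethasone 2 nM final; 18 h, 37 C. CCF4 FRET fluorescence normalized to dexamethasone and DMSO; IC50 from Hill fit.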

Test [13] is described as follows: qHTS assay for small molecule antagonists of the retinoid-related orphan receptor gamma (ROR-gamma) signaling pathway - cell viability counter screen (AID 720652; active means well fitted curve in the direction sought with a large enough effect in the repeat runs; an effect the other way counts as inactive or inconclusive;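 further: CHO reporter cells with doxycycline-induced ROR-gamma expression; compound exposure lasted 16 hr before ATP read; on the % scale 0 is the no-effect control and ±100 the full control effect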). Summed up:
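Cytotoxicity counter screen: intracellular ATP (CellTiter-Glo luminescence) measured in the doxycycline-induced CHO RORE-luciferase reporter line after 16 hr compound exposure at 37 C, 5% CO2.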

Test [14] is described as follows: Cell Viability - LYMP2-023 (AID 975).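 Further: cellular ATP measured by luciferase luminescence as viability proxy; cells exposed to compound for 24 hours at 37 °C; plate controls were DMSO only for no effect and 92 µM tetraoctylammonium bromide control for full effect; nearly all actives have a fitted effect of over 55% in size.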 The essentials:
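Intracellular ATP, read by CellTiter-Glo luminescence, reports viability after 24 hr compound exposure at 37 C. 2500 lymphoblastoid cells/well (LYMP2-023) seeded 5 hr beforehand; Hill fits give AC50; positive control tetraoctylammonium bromide.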

Test [15] is described as follows: Cell Viability - LYMP2-026 (AID 989). Further: on the % scale 0 is the no-effect control and ±100 the full control effect; nearly all actives have a fitted effect of over 50% in size. The essentials: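 Cytotoxicity read as ATP-dependent luminescence (CellTiter-Glo, 30 min room temperature) after 24 h compound treatment at 37 C. LYMP2-026 lymphoblastoid line seeded at 2500 cells/well; AC50 derived by standard Hill equation.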
The target in test [16] is Estrogen receptor (Homo sapiens) (UniProt P03372). Description: qHTS assay for small molecule antagonists of estrogen receptor alpha signaling (AID 588513; active means well fitted curve in the direction sought with a large enough effect in the signal ratio, with a control signal flat, not every such curve was filed as active; the % refers to the signal ratio; further: on the % scale 0 is the no-effect control and ±100 the full control effect). Summed up: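 Fluorescence from CCF4 substrate after 2 h at room temperature gave reporter activity; cells had been exposed to compound and 0.5nM 17-beta-estradiol for 18 h at 37 C. Hill-equation fitting yielded IC50 and maximal response.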
Chain of Estrogen receptor (Homo sapiens) (P03372 whole entry, looked up): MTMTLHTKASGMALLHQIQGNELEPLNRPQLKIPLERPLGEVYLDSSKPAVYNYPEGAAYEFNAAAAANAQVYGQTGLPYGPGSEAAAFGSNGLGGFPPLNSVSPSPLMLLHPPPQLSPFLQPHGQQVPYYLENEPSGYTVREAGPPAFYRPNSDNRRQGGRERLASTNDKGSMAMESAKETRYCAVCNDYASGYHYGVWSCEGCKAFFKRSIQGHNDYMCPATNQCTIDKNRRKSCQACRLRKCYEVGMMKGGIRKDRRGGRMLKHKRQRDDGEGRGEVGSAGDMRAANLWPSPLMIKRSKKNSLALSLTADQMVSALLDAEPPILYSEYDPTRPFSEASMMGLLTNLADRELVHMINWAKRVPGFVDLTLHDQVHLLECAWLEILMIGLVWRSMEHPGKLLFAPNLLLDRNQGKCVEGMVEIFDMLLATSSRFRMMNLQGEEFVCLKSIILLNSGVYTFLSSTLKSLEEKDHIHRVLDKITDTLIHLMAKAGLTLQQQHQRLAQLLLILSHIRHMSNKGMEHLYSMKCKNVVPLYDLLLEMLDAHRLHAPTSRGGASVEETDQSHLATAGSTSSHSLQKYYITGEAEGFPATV

The target is the same in test [17]. Description: qHTS assay for small molecule agonists of estrogen receptor alpha signaling (AID 588514; calls by dose curve;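 further: 0% = vehicle only and 100% = reference agonist; nearly all actives have a fitted effect of over 70% in size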). The essentials:
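EC50 and efficacy came from Hill fits of beta-lactamase reporter signal (CCF4 dye, 2 h at room temperature) scaled between DMSO and 20 nM 17-beta-estradiol. Agonist mode: HEK293 ER-alpha-UAS-bla cells in charcoal/dextran-stripped serum medium, 18 h compound exposure at 37 C.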

Test [18] addresses Peroxisome proliferator-activated receptor gamma (Homo sapiens) (UniProt P37231). Description: qHTS assay for small molecule agonists of peroxisome proliferator-activated receptor gamma signaling (AID 588536; active means well fitted curve in the direction sought with a large enough effect in the signal ratio, with a control signal flat, not every such curve was filed as active; the % refers to the signal ratio;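 further: 0% = DMSO basal wells and 100% = rosiglitazone at 2 µM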). The essentials:
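This is an agonist-mode beta-lactamase reporter assay in HEK293 PPAR-gamma-UAS-bla cells with 1% charcoal/dextran FBS. Compound titrations ran 16 h at 37 C before CCF4 detection. EC50 and efficacy are Hill fits scaled to 2 uM rosiglitazone (100%) and DMSO basal.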

A short description of test [19]: Cellular Toxicity (caspase-3) SK-N-SH (AID 661).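 Further: 0% = DMSO basal and 100% = 10 µM staurosporine.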 Summed up: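 Caspase 3/7 activation was read by luminogenic substrate cleavage after 16 hour treatment of SK-N-SH cells. Signal was scaled between DMSO and 10 uM staurosporine, and concentration-response data were fitted with the Hill equation for AC50.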
The nature of test [20]: Cell Viability - LYMP2-008 (AID 980). Further: on the % scale 0 is the no-effect control and ±100 the full control effect; nearly all actives have a fitted effect of over 60% in size. Summed up: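 Cytotoxicity determined from ATP-dependent luciferase luminescence (CellTiter-Glo) following 24 h compound exposure of human lymphoblastoid LYMP2-008 cells at 37 C. Concentration-response data fitted to the Hill equation to give AC50.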

Unmarked numbers belong to inactive results. Inconclusive results are not listed. Calls of active or inactive are those of the source. Unless noted, the call rests on the fitted dose curve; in most records, active means well fitted curve in the direction sought with a large enough effect; inconclusive means small, poorly fitted or top-dose-only effect, or another doubt; inactive means no such curve, though single readings can be large; an effect the other way counts as inactive or inconclusive.

Chain of Peroxisome proliferator-activated receptor gamma (Homo sapiens) (P37231 whole entry, looked up): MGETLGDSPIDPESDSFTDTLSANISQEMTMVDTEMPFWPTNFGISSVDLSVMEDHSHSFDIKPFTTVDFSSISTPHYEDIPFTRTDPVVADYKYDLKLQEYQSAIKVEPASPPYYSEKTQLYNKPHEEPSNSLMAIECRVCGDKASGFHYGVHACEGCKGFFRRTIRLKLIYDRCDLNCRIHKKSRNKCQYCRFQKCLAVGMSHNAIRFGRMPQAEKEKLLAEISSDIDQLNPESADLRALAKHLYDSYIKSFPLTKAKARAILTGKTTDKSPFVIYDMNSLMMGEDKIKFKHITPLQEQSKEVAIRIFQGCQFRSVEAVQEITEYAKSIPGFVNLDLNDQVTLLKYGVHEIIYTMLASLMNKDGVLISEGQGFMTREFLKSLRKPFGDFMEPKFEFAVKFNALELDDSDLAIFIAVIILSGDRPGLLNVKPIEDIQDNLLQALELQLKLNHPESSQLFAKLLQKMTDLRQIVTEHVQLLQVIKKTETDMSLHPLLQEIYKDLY
Chain of Glucocorticoid receptor (Homo sapiens) (P04150 whole entry, looked up): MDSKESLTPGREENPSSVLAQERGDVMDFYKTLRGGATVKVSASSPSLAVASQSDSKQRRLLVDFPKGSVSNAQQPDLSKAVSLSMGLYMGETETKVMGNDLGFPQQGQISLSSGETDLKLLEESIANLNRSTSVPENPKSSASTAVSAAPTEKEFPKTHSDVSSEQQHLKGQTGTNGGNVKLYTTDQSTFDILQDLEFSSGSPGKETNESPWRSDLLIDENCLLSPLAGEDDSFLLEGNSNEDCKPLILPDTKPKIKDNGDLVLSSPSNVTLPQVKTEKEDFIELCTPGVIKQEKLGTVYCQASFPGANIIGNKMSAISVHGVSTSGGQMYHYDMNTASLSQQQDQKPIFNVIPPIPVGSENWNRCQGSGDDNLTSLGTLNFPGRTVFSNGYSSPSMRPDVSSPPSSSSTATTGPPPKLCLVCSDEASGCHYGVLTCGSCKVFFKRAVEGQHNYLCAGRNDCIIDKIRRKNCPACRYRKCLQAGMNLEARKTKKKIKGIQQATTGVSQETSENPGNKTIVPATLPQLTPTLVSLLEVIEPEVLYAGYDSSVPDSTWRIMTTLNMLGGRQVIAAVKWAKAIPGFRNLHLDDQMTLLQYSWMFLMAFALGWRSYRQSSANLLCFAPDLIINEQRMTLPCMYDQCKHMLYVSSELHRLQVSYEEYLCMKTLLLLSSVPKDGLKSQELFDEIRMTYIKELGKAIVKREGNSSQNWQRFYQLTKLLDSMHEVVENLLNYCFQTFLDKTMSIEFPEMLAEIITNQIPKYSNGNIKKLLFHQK
Chain of Guanine nucleotide-binding protein G(i) subunit alpha-1 (Homo sapiens) (P63096 whole entry, looked up): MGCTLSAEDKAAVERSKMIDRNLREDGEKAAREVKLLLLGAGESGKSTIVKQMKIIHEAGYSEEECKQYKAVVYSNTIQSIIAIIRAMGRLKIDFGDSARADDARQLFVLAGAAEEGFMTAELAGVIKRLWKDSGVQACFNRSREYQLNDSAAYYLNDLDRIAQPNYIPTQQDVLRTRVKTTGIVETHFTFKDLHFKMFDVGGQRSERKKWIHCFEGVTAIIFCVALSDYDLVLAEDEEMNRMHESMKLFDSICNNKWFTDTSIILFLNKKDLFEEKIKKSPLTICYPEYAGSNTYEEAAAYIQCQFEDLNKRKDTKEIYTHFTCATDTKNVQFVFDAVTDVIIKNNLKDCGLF

On to `CC(C)(C)[C@@]1(O)CCN2C[C@@H]3c4ccccc4CCc4cccc(c43)[C@@H]2C1`, for which the Potency entry in test [1] was “inactive”. Moreover, the compound was classed as inactive in test [2] and in test [3].

On to `COC(=O)[C@H]1[C@H]2C[C@H]3c4[nH]c5ccccc5c4CCN3C[C@@H]2CC[C@@H]1O`, for which the compound was called inactive in [4], in test [2] and in [3].

As to `CO/N=C(\C(=O)N[C@@H]1C(=O)N2C(C(=O)O)=C(CSc3nc(=O)c(O)nn3C)CS[C@@H]12)c1csc(N)n1`, the outcome in [4], in test [2] and in test [3] was inactive. The Potency entry in test [1] is “inactive”.

Regarding `CN[C@@H](CC(C)C)C(=O)N[C@@H]1C(=O)N[C@H](CC(N)=O)C(=O)N[C@H]2C(=O)N[C@H]3C(=O)N[C@H](C(=O)N[C@H](C(=O)O)c4cc(O)cc(O)c4-c4cc3ccc4O)[C@H](O)c3ccc(c(Cl)c3)Oc3cc2cc(c3O[C@@H]2O[C@@H](CO)[C@@H](O)[C@@H](O)[C@H]2O[C@H]2C[C@](C)(N)[C@H](O)[C@H](C)O2)Oc2ccc(cc2Cl)[C@@H]1O`, the result in test [4], in [2] and in [3] was inactive.

Regarding `CCCCCCCCOc1ccc(C(=O)O)cc1`, the Potency in test [5] is greater than 92 µM. The activity change, negative = cytotoxicity in [6] was -11.5%. Moreover, the Potency result in test [7], in test [8], in test [9], in test [10], in test [11] and in [12] was “inactive” throughout. Also, the Potency entry in [13] was “inactive”.

`CC(=O)c1ccc(Cl)c(Cl)c1Cl`: the Potency in test [5] is greater than 92 µM. Moreover, the activity change, negative = cytotoxicity in test [6] is -14.4%. Also, the Potency entry in test [7], in [14], in test [9], in test [10], in [15] and in [17] was “inactive” throughout. Further, the Potency result in [12] and in test [13] was “inactive” each time. Further, the call in test [16] and in [18] was inactive.

On to `CCC(Cl)CC(Cl)C(Cl)C(Cl)C(Cl)C(C)Cl` (centres undefined), for which the Potency in test [5] is greater than 92 µM. In addition, in test [6], the activity change, negative = cytotoxicity was -16.5%. Also, the Potency entry in test [7], in test [8], in test [9], in test [10], in test [15] and in test [11] was “inactive” each time. Moreover, in test [17], the Potency result is “inactive”. In addition, the result in test [19] and in test [16] was inactive.

In the case of `Oc1ccc(O)c2c(O)cccc12`, the Potency in test [5] is 30 µM (active). Further, in [6], the activity change, negative = cytotoxicity is -29%. Moreover, the Potency result in [7], in [9] and in test [17] was “inactive” throughout. In addition, the compound was classed as inactive in [19] and in test [16].

`c1ccc2c(c1)ccc1ccccc12`: in test [5], the Potency was greater than 92 µM. The activity change, negative = cytotoxicity in test [6] was -132% (active). In addition, the Potency entry in [7], in test [8], in [20], in test [15], in test [11] and in [17] was “inactive” throughout. The Potency result in test [12] and in test [13] was “inactive” in each case. Further, the result in [16] and in [18] was inactive.

These data come from PubChem BioAssay (NCATS).
